Among the data in paper PMC8384837, “Expanding the binding specificity for RNA recognition by a PUF domain” are binding signal values, retold here.

Common to all, as to experiment: yeast three-hybrid, YBZ-1, SC-Leu-His + 0.5 mM 3-AT, 4 days
Common to all, as to details: tags: N-Gal4 AD-HA kept; label: inside an RPR1-promoter hybrid RNA with tandem MS2 sites; ssRNA

One test addresses PUM1 PUF domain R5-DWW (Homo sapiens, UniProt Q14671 828-1176, C1007D;R1008W;Q1011W). A digest of the protocol:
(§1)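 Sequencing with Illumina followed PCR amplification of the repeat regions from transformants grown four days on SC-Leu (input) or SC-Leu-His + 0.5 mM 3-AT (selection). The transformants were strain YBZ-1 with a LexA–MS2 coat fusion and a HIS3 reporter, carrying Pumilio-1 PUF domain libraries and matching RNA elements. The interaction score is the log change in variant frequency from input to selection, computed in log2 with a pseudocount of 1 for absent variants.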

The target of another test is PUM1 PUF domain R7-RAR (Homo sapiens, UniProt Q14671 828-1176, S1079R;N1080A;E1083R). A digest of the protocol:
as §1

Another test concerns the target PUM1 PUF domain R7-QFR (Homo sapiens, UniProt Q14671 828-1176, S1079Q;N1080F;E1083R). A digest of the protocol: as §1
A further test has as its target PUM1 PUF domain R7-LNS (Homo sapiens, UniProt Q14671 828-1176, S1079L;E1083S). In a few lines: as §1
A further test deals with PUM1 PUF domain R7-CRR (Homo sapiens, UniProt Q14671 828-1176, S1079C;N1080R;E1083R). A digest of the protocol: as §1
For a further test, the target named is PUM1 PUF domain R7-RRR (Homo sapiens, UniProt Q14671 828-1176, S1079R;N1080R;E1083R). In a few lines:
as §1

In another test the target is PUM1 PUF domain R4-WGM (Homo sapiens, UniProt Q14671 828-1176, N971W;H972G;Q975M). A digest of the protocol:
as §1

In the next test the target is PUM1 PUF domain R4-WSH (Homo sapiens, UniProt Q14671 828-1176, N971W;H972S;Q975H). In a few lines:
as §1

In another test the target is PUM1 PUF domain R4-TPN (Homo sapiens, UniProt Q14671 828-1176, N971T;H972P;Q975N). A digest of the protocol: as §1
PUM1 PUF domain R4-TPN, sequence (Q14671 828-1176 N971T/H972P/Q975N): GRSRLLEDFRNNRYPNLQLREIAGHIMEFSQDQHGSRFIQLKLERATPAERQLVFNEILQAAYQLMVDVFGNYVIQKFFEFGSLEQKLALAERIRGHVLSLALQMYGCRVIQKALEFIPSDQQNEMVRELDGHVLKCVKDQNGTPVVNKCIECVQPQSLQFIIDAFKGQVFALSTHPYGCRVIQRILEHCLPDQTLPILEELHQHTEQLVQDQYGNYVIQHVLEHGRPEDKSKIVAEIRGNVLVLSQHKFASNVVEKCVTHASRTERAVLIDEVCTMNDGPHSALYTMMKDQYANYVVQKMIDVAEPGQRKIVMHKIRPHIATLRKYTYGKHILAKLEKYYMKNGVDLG
A further test concerns the target PUM1 PUF domain R4-PFS (Homo sapiens, UniProt Q14671 828-1176, N971P;H972F;Q975S). In a few lines: as §1
For another test, the target named is T1, PUM1 PUF domain R6-IFQ (Homo sapiens, UniProt Q14671 828-1176, N1043I;Y1044F).
T1 sequence: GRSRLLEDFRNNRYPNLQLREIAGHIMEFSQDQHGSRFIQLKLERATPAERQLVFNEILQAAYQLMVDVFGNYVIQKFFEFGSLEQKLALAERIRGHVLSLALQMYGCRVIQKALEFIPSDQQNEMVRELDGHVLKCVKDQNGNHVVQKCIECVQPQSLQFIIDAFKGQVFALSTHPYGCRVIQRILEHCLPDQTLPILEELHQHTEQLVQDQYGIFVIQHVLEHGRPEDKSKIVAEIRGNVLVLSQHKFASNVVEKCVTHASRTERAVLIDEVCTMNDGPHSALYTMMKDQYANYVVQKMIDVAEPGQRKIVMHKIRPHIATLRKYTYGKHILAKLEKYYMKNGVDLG
A digest of the protocol:
as §1

Another test has as its target PUM1 PUF domain R8-MHK (Homo sapiens, UniProt Q14671 828-1176, N1122M;Y1123H;Q1126K). A digest of the protocol: as §1
A further test deals with T2, PUM1 PUF domain R6-SFG (Homo sapiens, UniProt Q14671 828-1176, N1043S;Y1044F;Q1047G).
T2 sequence: T1 sequence with I216S, Q220G
In a few lines:
as §1

A further test concerns the target PUM1 PUF domain R4-PWS (Homo sapiens, UniProt Q14671 828-1176, N971P;H972W;Q975S). In a few lines:
as §1

In another test the target is PUM1 PUF domain R8-SYW (Homo sapiens, UniProt Q14671 828-1176, N1122S;Q1126W). In a few lines:
as §1

In a further test the target is PUM1 PUF domain R3-SHG (Homo sapiens, UniProt Q14671 828-1176, C935S;R936H;Q939G). A digest of the protocol:
as §1

In another test the target is PUM1 PUF domain R7-LSC (Homo sapiens, UniProt Q14671 828-1176, S1079L;N1080S;E1083C). A digest of the protocol:
as §1

A further test has as its target PUM1 PUF domain R1-TRR (Homo sapiens, UniProt Q14671 828-1176, S863T;Q867R). A digest of the protocol:
as §1

Substitutions are numbered along the chain they refer to.

Consider “GGCUAGAACUAGUGGAUCCCCCGGCGCCCGGCGGCUCGAGCCCGGGUAAGUGUGAAUAGUCUGCAUGCCGCCGGGCGCCAUGCCUGCAGGUCGACUCUAGAAAACAUG”, for which the binding signal with PUM1 PUF domain R5-DWW was 5.08 log2 enrichment (interaction score).
“GGCUAGAACUAGUGGAUCCCCCGGCGCCCGGCGGCUCGAGCCCGGGUAAGUCUAAAUAGUCUGCAUGCCGCCGGGCGCCAUGCCUGCAGGUCGACUCUAGAAAACAUG”: the binding signal was 1.83 log2 enrichment (interaction score) in the test with PUM1 PUF domain R7-RAR; 2.43 log2 enrichment (interaction score) in the test with PUM1 PUF domain R7-QFR; 0.35 log2 enrichment (interaction score) in the test with PUM1 PUF domain R7-LNS; 0.18 log2 enrichment (interaction score) in the test with PUM1 PUF domain R7-CRR; 3.52 log2 enrichment (interaction score) in the test with PUM1 PUF domain R7-RRR.
For the sequence “GGCUAGAACUAGUGGAUCCCCCGGCGCCCGGCGGCUCGAGCCCGGGUAAGUGUAUAUAGUCUGCAUGCCGCCGGGCGCCAUGCCUGCAGGUCGACUCUAGAAAACAUG”, the binding signal was 2.85 log2 enrichment (interaction score) with PUM1 PUF domain R4-WGM, 4.36 log2 enrichment (interaction score) with PUM1 PUF domain R4-WSH, 3.42 log2 enrichment (interaction score) with PUM1 PUF domain R4-TPN and 4.11 log2 enrichment (interaction score) with PUM1 PUF domain R4-PFS.
With “GGCUAGAACUAGUGGAUCCCCCGGCGCCCGGCGGCUCGAGCCCGGGUAAGUGUAAAUAGUCUGCAUGCCGCCGGGCGCCAUGCCUGCAGGUCGACUCUAGAAAACAUG”, the binding signal in the test with PUM1 PUF domain R4-WSH is 1.11 log2 enrichment (interaction score); with PUM1 PUF domain R6-IFQ, 3.62 log2 enrichment (interaction score); with PUM1 PUF domain R4-TPN it was 5.21 log2 enrichment (interaction score); with PUM1 PUF domain R8-MHK, 2.63 log2 enrichment (interaction score); with PUM1 PUF domain R6-SFG it was 4.88 log2 enrichment (interaction score); with PUM1 PUF domain R4-PWS, 6.05 log2 enrichment (interaction score). Besides, the binding signal is 3.33 log2 enrichment (interaction score) in the test with PUM1 PUF domain R8-SYW and 3.6 log2 enrichment (interaction score) with PUM1 PUF domain R3-SHG.
With “GGCUAGAACUAGUGGAUCCCCCGGCGCCCGGCGGCUCGAGCCCGGGUAAGUGUACAUAGUCUGCAUGCCGCCGGGCGCCAUGCCUGCAGGUCGACUCUAGAAAACAUG”, the binding signal in the test with PUM1 PUF domain R4-TPN was 4.27 log2 enrichment (interaction score); with PUM1 PUF domain R4-PFS it was 5.13 log2 enrichment (interaction score); in the test with PUM1 PUF domain R4-PWS, 4.61 log2 enrichment (interaction score).
As to “GGCUAGAACUAGUGGAUCCCCCGGCGCCCGGCGGCUCGAGCCCGGGUAAGUUUAAAUAGUCUGCAUGCCGCCGGGCGCCAUGCCUGCAGGUCGACUCUAGAAAACAUG”, the binding signal with PUM1 PUF domain R7-RAR was 4.56 log2 enrichment (interaction score); with PUM1 PUF domain R7-LNS, 5.15 log2 enrichment (interaction score); with PUM1 PUF domain R7-LSC, 4.33 log2 enrichment (interaction score); with PUM1 PUF domain R7-CRR it was 2.87 log2 enrichment (interaction score); in the test with PUM1 PUF domain R7-RRR it was 3.77 log2 enrichment (interaction score).
With “GGCUAGAACUAGUGGAUCCCCCGGCGCCCGGCGGCUCGAGCCCGGGUAAGUGUAAAUUGUCUGCAUGCCGCCGGGCGCCAUGCCUGCAGGUCGACUCUAGAAAACAUG”, the binding signal in the test with PUM1 PUF domain R1-TRR is 3.12 log2 enrichment (interaction score).
